# Assay outcomes: PubChem BioAssay, National Center for Advancing Translational Sciences (NCATS)
# An excerpt weighted towards active compounds, which were near 8.1% of everything screened.
# PINK1 modulator: changes PINK1 expression; AID 624263; PINK1 immunofluorescence, high-content cytometry, 24 h; Potency, µM (top dose mostly 76.6 µM), inactives show at the top dose activation (PINK1 increase), actives largely listed as activators; hit rate 0.2% among 410,000; active = well fitted activation curve with a large enough effect; inconclusive = small, poorly fitted or top-dose-only effect; cell line not stated here; also: % of control where 0% means no effect; nearly all actives have a fitted effect of over 65% in size
#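 PINK1 protein, normally rapidly degraded, was detected by immunofluorescence after 24 hour compound treatment of a stable cell line. Titration data (5 concentrations) came from laser-scanning cytometry, with CCCP-treated wells as controls.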
# VP16 counter: counter-screen for ROR gamma inhibitors: Gal4-VP16 reporter; hit rate 3.5% among 310,000; Drosophila S2 Gal4-VP16 UAS-luciferase, luminescence, 20 h; Potency, µM (top dose mostly 53.6 µM), inactives show at the top dose activity, negative = inhibition, hits mostly inhibitors; AID 2546;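 also: Gal4-VP16 expression switched on by copper sulfate through the metallothionein promoter; % is scaled to controls: 0 for no effect and ±100 for the full control effect; nearly all actives have a fitted effect of over 50% in size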
# RORgamma inh: blocks mouse ROR gamma transcriptional activity | hit rate 5.4% among 310,000 | Drosophila S2 Gal4-RORgamma UAS-luciferase reporter, 20 h | Potency, µM (top dose mostly 53.6 µM), inactives show top-dose activity change, negative = inhibition, usual class: inhibitors | P51450; also: % is scaled to controls: 0 for no effect and ±100 for the full control effect; nearly all actives have a fitted effect of over 60% in size
# Target sequence (P51450 whole entry, looked up, the tested form may be a part): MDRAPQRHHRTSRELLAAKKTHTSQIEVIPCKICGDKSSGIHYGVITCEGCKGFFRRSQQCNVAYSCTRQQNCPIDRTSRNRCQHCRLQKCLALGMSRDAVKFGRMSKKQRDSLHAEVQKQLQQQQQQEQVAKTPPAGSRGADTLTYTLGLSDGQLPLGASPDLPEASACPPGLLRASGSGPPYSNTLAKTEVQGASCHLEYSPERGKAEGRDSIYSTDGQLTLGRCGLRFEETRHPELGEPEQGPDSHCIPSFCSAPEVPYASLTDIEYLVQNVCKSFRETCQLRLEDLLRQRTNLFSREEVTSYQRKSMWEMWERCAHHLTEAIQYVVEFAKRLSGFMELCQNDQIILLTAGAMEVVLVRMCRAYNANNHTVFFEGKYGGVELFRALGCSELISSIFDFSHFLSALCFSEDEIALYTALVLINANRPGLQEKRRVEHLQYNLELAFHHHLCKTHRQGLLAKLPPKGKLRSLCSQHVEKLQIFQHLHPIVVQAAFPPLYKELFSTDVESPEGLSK
#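 Drosophila S2 cells stably expressing Gal4-DBD/mouse RORγ fusion under metallothionein promoter plus UAS-luciferase; compound 1 h, then 700 uM CuSO4 induction for 20 h at ambient temperature; inhibition read as reduced luminescence.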
# Sfp inh: Sfp phosphopantetheinyl transferase inhibition; Q9F4F7; Biochemical Sfp PPTase activity, qHTS; Potency, µM, for inactives: largest response in the series, negative = inhibition, hits mostly inhibitors; hit rate 3.5% among 310,000; AID 1490;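 also: the enzyme is Sfp with the accession as filed and its product quenches rhodamine fluorescence; 0% = enzyme reaction without inhibitor and -100% = no enzyme wells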
#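 Step 1, compound plus 15 nM Sfp-PPTase, 15 min, room temperature. Step 2, add rhodamine-CoA (5 uM) and BHQ-2-YbbR (12.5 uM). Step 3, read 525/598 nm fluorescence at 0 and 30 min.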
# ClpP mod: qHTS Assay for Activators of ClpP; Potency, µM (doses to about 57.5 µM), for inactives: at the top dose activity change, negative = active; purified B. subtilis ClpP, FRET peptide cleavage, 20 min; ATP-dependent Clp protease proteolytic subunit (Bacillus subtilis (strain 168)), P80244; hit rate 1.9% among 340,000; active = well fitted falling curve with a large enough effect; inconclusive = small, poorly fitted or top-dose-only effect; inactive = no such curve, though single readings can be large or run the other way; also: the source files actives as falling curves though it sought activators and does not explain the sign; nearly all actives have a fitted effect of over 65% in size
# Target sequence (P80244 whole entry, looked up): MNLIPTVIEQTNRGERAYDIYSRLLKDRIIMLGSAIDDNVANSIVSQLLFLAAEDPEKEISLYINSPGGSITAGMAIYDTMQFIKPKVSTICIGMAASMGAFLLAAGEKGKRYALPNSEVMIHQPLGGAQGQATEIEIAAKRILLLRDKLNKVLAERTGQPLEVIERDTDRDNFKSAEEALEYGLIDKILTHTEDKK
#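 ClpP 10 microg/mL final, pH 8 Tris/KCl buffer with BSA, glycerol, Tween-20; compound pinned in; FRET-FV substrate; RT 20 min; Ex320/Em430; ΔFRET vs ADEP 5.8 microM, DMSO, no enzyme.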
# Epigenetic derep: epigenetic control regulation, reporter derepression | Potency, µM (titrated, usually from 53.9 µM), without a hit: at the highest dose GFP activation, usual class: activators | AID 1865 | murine LDR cells, GFP reporter derepression, 30 h | hit rate 0.2% among 280,000; also: % of control where 0% means no effect; nearly all actives have a fitted effect of over 60% in size
#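 Reporter derepression read as number of fluorescent GFP-positive objects, 20-120 um in size, counted by laser-scanning cytometer. Mouse LDR line with an epigenetically silenced CMV-GFP locus; compound incubation 30 h, 37 C.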
# The depositor's hits bear a star; ? = inconclusive; nt = not tested or not shown; ! = not active in a repeat; [ ] = remark or other dose. Unless noted, calls follow the shape of the dose curve; as a rule, active = well fitted curve in the direction sought with a large enough effect; inconclusive = small, poorly fitted or top-dose-only effect, or another doubt; inactive = no such curve, though single readings can be large; an effect the other way counts as inactive or inconclusive. Potency is read from the fitted curve at half-maximal effect.
SMILES,PINK1 modulator,VP16 counter,RORgamma inh,Sfp inh,ClpP mod,Epigenetic derep
COc1ccc(-c2nn(-c3ccccc3)cc2/C=N/NC(=O)c2ccc(Br)o2)cc1,-0.7%,3.98µM*,1.26µM*,25.3%,31.6µM*,2.2%
CC(/C=N/n1c(-c2n[nH]c3c2CCC3)n[nH]c1=S)=C\c1ccco1,3.0%,-5.5%,-0.3%,44.7µM*,nt,-2.0%
CCOC(=O)c1c(NC(=O)C2CCCO2)sc(C(N)=O)c1C (stereo unspecified),-1.6%,-15.9%,-5.1%,-0.5%,28.2µM*,-1.3%
COc1ccc(/C=C(\C#N)C(=O)Nc2cc(C)c(Cl)cc2OC)cc1O,10.3%,-6.9%,-19.9%,-5.2%,0.6%,5.3%
Cc1cc(C)n(C(=O)Cn2nc(C(F)F)cc2C)n1,1.1%[38.3 µM],4.4%,20.8%,7.3%,-1.3%,-1.0%
O=[N+]([O-])c1cnc2ccccc2c1,-0.6%,-9.6%,23.3%,19.3%,0.2%,6.3%
FC(F)(F)c1cc(NC(=S)NC23CC4CC(CC(C4)C2)C3)cc(C(F)(F)F)c1,nt,?,-17.7%,9.4%,nt,-1.1%
Cc1ccc(S(=O)(=O)c2cnc(SCC(=O)Nc3cc(C)cc(C)c3)nc2N)cc1,0.4%,nt,nt,nt,?,2.5%
CC(NC(=O)C12CC3CC(CC(C3)C1)C2)C(=O)NN=Cc1ccc([N+](=O)[O-])o1 (stereo unspecified),?,nt,nt,nt,0.0%,nt
CSc1nccc(-c2cc(Cl)c3c(c2)CC(CNC(=O)c2ccc(C)nc2)O3)n1 (stereo unspecified),1.9%,nt,nt,nt,nt,nt
Oc1ccc(C(=S)N2CCCCCC2)cc1,0.2%,6.1%,8.2%,56.2µM*,-2.4%,-0.3%
Cc1ccc(NC(=O)Cn2c(=O)n(Cc3nc(C)no3)c(=O)c3cc4c(cc32)OCO4)c(C)c1,0.0%,nt,nt,nt,22.4µM*,-0.2%
CSc1ccc(C(=S)N2CCN(C(c3ccccc3)c3ccccc3)CC2)cc1,nt,-5.3%,-13.4%,35.5µM*,0.3%,1.3%
CCC(=O)N/N=C(\C)CC(=O)Nc1ccc(F)cc1,2.8%,-2.0%,?,7.5%,0.0%,1.6%
COc1ccc(OC)c(N=c2oc3cc(O)ccc3cc2C(N)=O)c1,11.6%[38.3 µM],-4.5%,24.1%,12.0%,28.2µM*,-0.9%
CCc1cc(C(=O)N2CCN(C(=O)c3ccco3)CC2)sc1C,-6.2%,nt,nt,nt,28.2µM*,nt
CN(C)/C=N/C(=S)Nc1ccccc1,3.1%,15.7%[10 µM],15.8µM*,8.3%,nt,-0.8%[10.1 µM]
Nc1cc(S(=O)(=O)O)cc([N+](=O)[O-])c1O,1.5%,-18.6%,-17.8%,79.4µM*,nt,-1.1%
O=C(NNC(=S)Nc1cccc(C(F)(F)F)c1)c1cccc(Cl)c1,15.8µM*,?,?,1.0%,0.2%,1.0%
Cc1cc(C(c2ccc(C)o2)c2ccc(C)o2)c(O)c([N+](=O)[O-])c1,4.3%,-9.8%,21.2%,50.1µM*,1.7%,0.0%
CS(=O)(=O)NN1C(=O)c2ccccc2NC1c1ccccc1O (stereo unspecified),2.4%,2.1%,3.1%,20.2%,nt,-1.0%
CCN(CC)C(=O)CSc1nc(C)cc(-c2cccs2)c1C#N,-2.4%[38.3 µM],8.8%,10µM*,39.8µM*,-28.5%,4.3%
O=C(NC1CCC(O)CC1)c1cc(-c2ccco2)nc2ccccc12 (stereo unspecified),1.7%,-10.9%,7.4%,17.8µM*,4.2%,-1.8%
CCOC(=O)c1cnc(-n2nc(C)cc2C)nc1NC(C)c1ccccc1 (stereo unspecified),-0.9%,2.24µM*,1.41µM*,-26.5%,-13.1%,-1.0%
CCc1ccc(S(=O)(=O)c2c[nH]c3cc(OC)c(OC)cc3c2=O)cc1,6.0%,nt,nt,nt,-21.8%,1.8%
SMILES,PINK1 modulator,VP16 counter,RORgamma inh,Sfp inh,ClpP mod,Epigenetic derep
CN(C)/C=C(\C#N)C(=O)N/N=C/c1ccc(Cl)cc1,0.9%,-7.2%,1.1%,13.7%,-2.3%,-1.1%
CCOc1ccc(C(=O)NC(=S)Nc2ccc(NC(=O)CC)cc2)cc1[N+](=O)[O-],2.1%,-6.7%,-31.6%,-9.7%,1.2%,1.8%
O=C(Nc1ccc(Cl)cn1)C1COc2ccccc2O1 (stereo unspecified),1.1%,?,3.98µM*,0.8%,nt,-1.1%
CC1(C)Cc2c(C#N)c(N3CCN(C(=O)c4ccccc4)CC3)nc(Cc3ccccc3)c2CO1,-2.1%,0.8%,-1.9%,2.8%,31.6µM*,2.5%
Cc1ccc(-n2c(=O)c3sccc3n(Cc3cc(=O)n4ccccc4n3)c2=O)cc1,3.3%,-4.9%,23.3%,10.6%,31.6µM*!,-0.9%
Cc1sc2ncnc(NCc3cccnc3)c2c1C,4.8%,-10.3%,-3.6%,-5.1%,nt,-2.1%
CCn1c2ccccc2c2cc(Nc3cc(C)nc4ncnn34)ccc21,8.4%,?,20µM*,-24.8%,0.0%,3.9%
COc1ccccc1CCNc1ncnc2sc(C(=O)N3CCCCC3)c(C)c12,-0.5%,nt,nt,nt,nt,nt
CC(C)N(c1ccc(C=O)cc1)C(C)C,nt,nt,nt,nt,-1.7%,nt
O=C1CCCC(C(C(=O)OCc2ccccc2)C(=O)OCc2ccccc2)C1 (stereo unspecified),nt,5.9%,8.6%,-5.1%,nt,-1.1%
CCCCN(C)C(=O)C1CCCN(c2ncnc3onc(C)c23)C1 (stereo unspecified),1.1%,nt,nt,nt,-1.6%,-0.2%
C[C@H](CO)NC(=O)c1[nH]cnc1C(=O)Nc1ccc(CNC(=O)OC(C)(C)C)cc1,0.6%,nt,nt,nt,1.6%,nt
CN1CCN(c2ncc3nc(CCc4ccccc4)c(=O)n(CCC#N)c3n2)CC1,-0.3%,-7.6%,-11.2%,12.3%,nt,nt
C#CCCCO/N=C1/[C@H]2O[C@@H]2[C@@H](O)[C@H]2[C@H]1CCn1c(=O)n(Cc3cc4c(cc3Cl)OCO4)c(=O)n12,nt,-3.1%[10 µM],-14.6%[10 µM],13.9%,nt,0.8%[10.1 µM]
Cc1cc2oc(C(=O)NC3CCS(=O)(=O)C3)c(C)c2cc1C (stereo unspecified),2.2%,3.4%,-0.7%,1.1%,28.2µM*,-0.8%
CCCC(=O)OCCNc1cc(SCCC(=O)OC)c2nonc2c1[N+](=O)[O-],-1.2%,?,-22.9%,?,0.5%,0.0%
Cc1ccc(-c2cc(C#N)c(=O)n(Cc3c(Cl)cccc3Cl)c2)cc1,?,-6.6%,-10.8%,0.0%,7.08µM*,-0.9%
CCOC(=O)c1c(NC(=O)C2C3C=CC(C3)C2C(=O)O)sc2c1CCC(C)C2 (stereo unspecified),-1.7%,-4.1%,6.2%,-2.5%,-20.1%,2.4%
CCC(C(=O)Nc1nc(C)c(C)s1)c1ccccc1 (stereo unspecified),7.5%,?,?,50.1µM*,0.0%,nt
FC(F)(F)c1cc(-c2ccco2)nc2ncnn12,0.9%,-7.9%,7.7%,-8.9%,28.2µM*,0.0%
O=C1NN(c2ccccc2)C(=O)/C1=C\c1ccccc1,-1.6%,-17.4%,0.3%,-25.1%,nt,nt
CCc1ccc(-n2c(C)nnc2SCc2nc(-c3ccc(OC)cc3)no2)cc1,-0.4%,nt,nt,nt,0.5%,-1.9%
Cc1ccc(C)c(N2CCN(C(=O)c3cnc4c(-c5ccccc5)c(C)nn4c3C)CC2)c1,0.4%,nt,nt,nt,-1.6%,?
COc1cccc(/C=C/C(=O)OCC(=O)Nc2ccc(S(=O)(=O)N3CCCC3)cc2)c1,-1.5%,-8.5%,29.3%,79.4µM*,-1.5%,1.0%
COc1cccc(C(=O)NN2C(=O)C3C4C=CC(O4)C3C2=O)c1 (stereo unspecified),1.8%,10.1%,-31.1%,?,-3.3%,0.7%
